# Source: the supplement of paper PMC6555819
# Tests used:
# Test in all cases: PBM binding z-score (relative to random genomic background probes); higher = stronger binding; sequences stand for … in GC…GCGATTGACAGCGTAGAATGAAGG
# [1] = system: PPARg:RXRa DBDmut IVT, anti-RXR (DBD mutation: RXRa K156A/R161A, NR concentration 270 nM, RXRa partner concentration 90 nM)
# In short: (§1)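 Binding z-scores take random background probes as their reference. They come from custom Agilent 4×180K protein-binding microarrays incubated 1 h with ligand-free nuclear receptor dimers, with antibodies against each partner (one per run) detecting binding. Scanned fluorescence was regression-normalized.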
# [2] = system: PPARg:RXRa IVT, anti-PPARg (NR concentration 270 nM, RXRa partner concentration 90 nM)
# In short: as §1
# [3] = system: PPARg DBDmut:RXRa IVT, anti-PPARg (DBD mutation: PPARg1 K132A/R137A, NR concentration 270 nM, RXRa partner concentration 90 nM)
# In short: as §1
# [4] = system: PPARg DBDmut IVT, anti-PPARg (DBD mutation: PPARg1 K132A/R137A, NR concentration 270 nM)
# In short: as §1
# [5] = system: PPARg homodimer (NR concentration 180 nM)
# In short: as §1
# [6] = system: PXR:RXRa (NR concentration 270 nM, RXRa partner concentration 90 nM)
# In short: as §1
# [7] = system: PXR homodimer (NR concentration 270 nM)
# In short: as §1
# [8] = system: RARa:RXR (NR concentration 270 nM, RXRa partner concentration 90 nM)
# In short: as §1
# [9] = system: RARa homodimer (NR concentration 270 nM)
# In short: as §1
# [10] = system: RARb:RXRa (NR concentration 270 nM, RXRa partner concentration 90 nM)
# In short: as §1
# [11] = system: RARb homodimer (NR concentration 270 nM)
# In short: as §1
# [12] = system: RARg:RXRa (NR concentration 270 nM, RXRa partner concentration 90 nM)
# In short: as §1
# [13] = system: RARg homodimer (NR concentration 270 nM)
# In short: as §1
# [14] = system: RXRa DBDmut IVT, anti-RXR (DBD mutation: RXRa K156A/R161A, NR concentration 90 nM)
# In short: as §1
# [15] = system: RXRa homodimer (NR concentration 180 nM)
# In short: as §1
# [16] = system: THRa:RXRa (NR concentration 90 nM, RXRa partner concentration 90 nM)
# In short: as §1
# [17] = system: THRa homodimer (NR concentration 90 nM)
# In short: as §1
# [18] = system: VDR homodimer (NR concentration 270 nM)
# In short: as §1
Sequence,PBM binding z-score [1],PBM binding z-score [2],PBM binding z-score [3],PBM binding z-score [4],PBM binding z-score [5],PBM binding z-score [6],PBM binding z-score [7],PBM binding z-score [8],PBM binding z-score [9],PBM binding z-score [10],PBM binding z-score [11],PBM binding z-score [12],PBM binding z-score [13],PBM binding z-score [14],PBM binding z-score [15],PBM binding z-score [16],PBM binding z-score [17],PBM binding z-score [18]
ACACCAAGGTGATCGTGAGGTCGTTGATACTAAC,0.605,1.04,-0.599,0.153,0.72,2.98,1.07,2.18,0.0851,1.47,1.69,2.28,0.878,1.13,1.64,3.42,2.39,2.69
CCTACTGGGCCAAAGGTAATTGATTCCAATGCTC,5.36,4.68,0.0261,0.0447,0.234,-0.286,-0.264,-0.0121,-0.474,0.179,0.00337,0.0107,0.0633,-0.288,0.00386,0.0403,-0.123,-0.113
CGTCCAAGGTCAGAGAGGTCAGGGAATGCCGAGT,2.19,3.4,0.15,0.231,4.31,5.87,10.6,5.44,1.09,5.55,5.34,6.59,7.38,3.45,6.19,4.47,3.11,4.88
AGTCAAAGTTCATCTAGGTAACGTTAGATATGCT,1.25,3.81,1.67,1.07,2.67,5.32,7.67,4.08,0.982,5,3.74,5.6,6.39,4.62,4.96,2.94,0.114,5.6
GCTTGTAGATCAAGGTTCAGAAAGACTAAGCTAA,1.07,1.53,0.321,-0.08,-0.171,0.124,-0.087,0.533,-0.997,0.339,0.239,0.226,0.173,1.09,0.62,-0.139,-0.807,1.33
AGGCAAAGTTCAGGACGAGGTAACGTAAAGCACG,-0.11,1.19,0.287,-0.24,2.28,2.89,1.59,2.82,1.16,4.26,3.36,4.68,5.16,2.98,3.23,3.87,1.95,2.35
TCATATAGGTAAAAGGTGAACGTCGGTGTGGTAA,5.71,5.6,1.12,1.53,1.65,1.86,0.862,2.9,1.07,2.15,2.19,2.22,1.26,1.84,2.94,1.84,0.67,0.547
TCGAGTAGGTTAAGGGCATTCAGAATGGCGTCGA,2.73,2.37,-0.645,-1.04,0.261,0.999,0.373,0.821,-0.417,2.03,1.47,1.08,1.23,0.693,1.18,2.16,0.794,1.14
